Screening data deposited in PubChem BioAssay by National Center for Advancing Translational Sciences (NCATS).
Cycloheximide cs: affects cycloheximide protein synthesis inhibition readout, counter-screen. max response, %. cell reporter, cycloheximide protein synthesis inhibition counterscreen. 12% of 300,000 active; in the data active means max response mostly above about 13%, no sharp cut-off; inactive means mostly below about 14%; further: read at 38.3 µM for the half of the compounds with a filed dose; 0% is about no effect
Shiga toxin inh: blocks Shiga toxin action in Vero cells | inhibition, % at 38.7 µM | 9.2% of 290,000 active | Vero cells, Shiga toxin protein synthesis inhibition reporter; in the data active means inhibition mostly above about 28%, no sharp cut-off; inactive means mostly below about 43%; further: 0% is about no effect
MARV entry inh: blocks Marburg virus binding to or entry into cells. Marburg virus pseudotyped entry inhibition, cell reporter. Potency, µM (top dose mostly 37.8 µM), for the others: at the top dose activity change, negative = inhibition, usual class: inhibitors. 1.8% of 300,000 active. AID 540276; calls by dose curve; tested in HEK293 cells; further: potency means the concentration at half of the fitted maximal effect; on the % scale 0 is the no-effect control and ±100 the full control effect
Lassa entry inh: blocks Lassa virus binding to or entry into cells; Potency, µM (highest dose often 37.9 µM), for the others: at the highest dose activity change, negative = inhibition, usual class: inhibitors; 1.2% of 300,000 active; Lassa virus pseudotype entry inhibition, cell reporter; calls by dose curve; tested in HEK293 cells; further: potency means the concentration at half of the fitted maximal effect; on the % scale 0 is the no-effect control and ±100 the full control effect; nearly all actives have a fitted effect of over 50% in size
* = called active by the depositor; ? = inconclusive; · = no result given; [ ] = another dose, or the depositor's remark. Most compounds without a hit are left out; they make up all but 12% or so of the library.

SMILES	Cycloheximide cs	Shiga toxin inh	MARV entry inh	Lassa entry inh
Cc1noc(C)c1COc1ccccc1C(=O)NC(C)c1ccc(F)cc1 (stereo not drawn)	·	·	-8%	15%
CCCN1CCC(NC(=O)Nc2ccc([N+](=O)[O-])cc2)CC1	-3	-7	?	21%[46.1 µM]
O=C(CSc1nc2ncc(Cl)cc2[nH]1)N(Cc1ccccc1)C1CCS(=O)(=O)C1 (stereo not drawn)	8	-10	1%[46.1 µM]	-2%[46.1 µM]
COc1cc(OC)c(NC(=O)n2ncc3cc(Cl)ccc32)cc1Cl	·	·	-9%[46.1 µM]	3%[46.1 µM]
COc1ccc(CCNC(=O)CSc2nc3nc(C)c(Cc4ccc(C)cc4)c(C)n3n2)cc1OC	·	·	·	-25%[46.1 µM]
CCCn1cnc2cc(NCc3ccc(OC)cc3OC)ccc21	·	·	5%[46.1 µM]	4%[46.1 µM]
O=S(=O)(c1cccc(F)c1)N1CCN(S(=O)(=O)c2ccc3c(c2)OCCO3)CC1	3	17	·	·
Cc1ccc(C(=O)OCc2nnc(-c3ccccc3)o2)o1	25*	34	6%	2%
COC(=O)C1=C(C)N(c2cccc(OC)c2)C(=O)/C1=C\c1ccco1	17*	36	-27%	-17%
CC12CCC=CC1C(c1ccc3ccccc3c1C=Cc1ccccc1)N(Cc1ccccc1)C2=O (stereo not drawn)	6	-1	·	·
O=C(c1ccc(C(F)(F)F)cc1)C1CCCN(C(=O)Cn2cncn2)C1 (stereo not drawn)	-2	-8	10%	?
Oc1ccc(Nc2nc(-c3ccccc3)nc3ccccc23)cc1	-2	-6	?	?
CCN(CC(=O)NC1CCS(=O)(=O)C1)S(=O)(=O)c1ccc(C)cc1C (stereo not drawn)	1	-3	0%	-2%
O=C(NCCc1csc(-c2ccccc2)n1)c1cccs1	13*	-15	·	·
O=C(N/N=C\c1ccccc1)c1sccc1-n1cccc1	26*	49*	29%	11%
C=C1C(=O)[C@@]23[C@H](O)C[C@@H]4C(C)(C)CC[C@H](O)[C@@]4(C)[C@@H]2CC[C@@H]1[C@H]3O	-7	-15	?	10µM*
C/C(=N\NC(=O)c1ccc(CN2CCOCC2)cc1)c1ccc(NC(=O)c2ccccc2)cc1	41*	63*	?	?
OCc1ccc(-c2ccc(-c3ccc(CO)s3)o2)s1	53*	42*	·	·
CC(C)CNc1oc(-c2ccccc2Cl)nc1C#N	14*	29*	3%[46.1 µM]	23%[46.1 µM]
O=C(O)Cn1c2c(c3ccccc31)CSc1ccc(Cl)cc1-2	-4	-16	6%[46.1 µM]	18%
CN(CCOc1ccc(C=C2C(=O)NC(=O)NC2=O)cc1)c1ccccn1	27*	32	·	·
CCc1cc(C(=O)N2CCCC(C(=O)c3ccc(C(F)(F)F)cc3)C2)n(C)n1 (stereo not drawn)	1	12	·	·
COc1cccc(C(=O)Nc2ccc(N3CCN(S(C)(=O)=O)CC3)cc2)c1	13	26	-1%	8%
Cn1cnc(S(=O)(=O)N2CCC(C(=O)Nc3ccc(OC(F)(F)F)cc3)CC2)c1	·	·	·	18%[46.1 µM]
Cc1nn(-c2ccccc2)c(Cl)c1/C=N/NC(=O)c1ccc(NS(=O)(=O)c2cccs2)cc1	20*	32	·	·
SMILES	Cycloheximide cs	Shiga toxin inh	MARV entry inh	Lassa entry inh
Cc1ccc2nc(NC(=O)CCCc3nc4ccccc4s3)sc2c1	42*	117	?	?
Cn1c2ccccc2c(=O)c2c(=O)n(Cc3ccccc3)c(-c3ccc(F)cc3)nc21	-2	-11	5%	-13%
O=C(/C=C/c1cccc([N+](=O)[O-])c1)NC1CC2CCC1C2 (stereo not drawn)	19*	34	28%	-18%
CN(C)S(=O)(=O)c1cccc(N=C2NN=C(c3ccccc3)CS2)c1	2	1	?	?
CCCCC(=O)Nc1ccc(NC(=O)c2cnccn2)cn1	25*	27	·	·
c1ccc(-c2ccc(-c3nccc4ccccc34)[nH]2)cc1	29*	14	·	·
O=C(Nc1cccc(F)c1)c1ccc(CSc2ccccc2)o1	55*	95*	7.3µM*	5.2µM*
O=C(/C=C/c1ccco1)Nc1ccccc1N1CCCC1	12*	40	·	·
Fc1ccc(Cn2cnc3ccccc32)cc1	-2	12	27%	20%
O=C(O)C1CC=CCC1C(=O)N1CC=C(c2ccccc2)CC1 (stereo not drawn)	29*	44*	-14%[46.1 µM]	-1%
O=C(Nc1ccccc1)c1cccc2c(=O)c3c([nH]c12)CCCC3	·	·	0%[46.1 µM]	2%[46.1 µM]
O=C(Nc1ccc2c(c1)OCCO2)c1ccc(S(=O)(=O)N2CCCCC2)cc1	33*	64	1%	?
O=C(Nc1ccc(N2CCN(C(=O)c3ccco3)CC2)cc1)c1cccc(F)c1	22*	16	1%	4%
Cn1nccc1C(=O)Nc1ccc2c(c1)OCCO2	43*	96*	-28%	?
